Screening data: PubChem, National Center for Advancing Translational Sciences (NCATS)
Sampled rows, rich in hits. Any-hit rate of the full collection: about 21%.
CHX counter: Cycloheximide Counterscreen for Small Molecule Inhibitors of Shiga Toxin; cell reporter, cycloheximide protein synthesis inhibition counterscreen; max response, %; hit rate 12% among 300,000; in the data active = max response mostly above about 13%, no sharp cut-off; inactive = mostly below about 14%; also: read at 38.3 µM for the half of the compounds with a filed dose; 0% is about no effect
NS1 function inh: qHTS Assay for Inhibitors of Influenza NS1 Protein Function | Potency, µM (doses to about 46.1 µM), without a hit: at the highest dose activity, positive = more growth | hit rate 0.4% among 270,000; calls by dose curve; also: potency is read from the fitted curve at half-maximal effect; actives are rising curves; nearly all actives have a fitted effect of over 50% in size
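Recovery from NS1-induced slow growth read by OD600 in budding yeast switched to galactose assay medium (pH 6.0, -URA) at 1:100 dilution. Compound 23 nl per well; the matching strain lacking NS1 serves as control.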
Shiga toxin inh: A qHTS for Small Molecule Inhibitors of Shiga Toxin. AID 2315, 2010. hit rate 9.2% among 290,000. inhibition, % at 38.7 µM. Vero cells, Shiga toxin protein synthesis inhibition reporter; in the data active = inhibition mostly above about 28%, no sharp cut-off; inactive = mostly below about 43%; also: 0% is about no effect
SARS PLpro yeast: qHTS of Yeast-based Assay for SARS-CoV PLP; S. cerevisiae expressing SARS-CoV PLpro, growth rescue; Potency, µM (top dose mostly 32.9 µM), for the others: top-dose activity, positive = growth rescue, actives largely listed as activators; hit rate 0.19% among 330,000; calls by dose curve; also: potency is read from the fitted curve at half-maximal effect; 0% is about no effect; nearly all actives have a fitted effect of over 55% in size
Pf growth 96h: Primary qHTS for delayed death inhibitors of the malarial parasite plastid, 96 hour incubation; Potency, µM (highest dose often 28.7 µM), for inactives: at the highest dose activity change, negative = inhibition, actives largely listed as inhibitors; hit rate 6.9% among 320,000; P. falciparum luciferase reporter growth, 96 h; AID 504834, 2011; also: potency is read from the fitted curve at half-maximal effect; % is scaled to controls: 0 for no effect and ±100 for the full control effect
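Delayed-death screen, second-generation endpoint: infected erythrocytes, 2% hematocrit, 0.05% parasitemia final; 96 hours at 37 C, 5% CO2; luciferase detection reagent; luminescence decrease equals reduced growth.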
Pf growth 48h: Primary qHTS for delayed death inhibitors of the malarial parasite plastid, 48 hour incubation; P. falciparum luciferase growth in erythrocytes, 48 h; hit rate 5.9% among 310,000; Potency, µM (titrated, usually from 28.7 µM), without a hit: at the highest dose activity change, negative = inhibition, hits mostly inhibitors; also: potency is read from the fitted curve at half-maximal effect; % is scaled to controls: 0 for no effect and ±100 for the full control effect
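Luminescence readout; reporter = integrated firefly luciferase in P. falciparum. RBC culture at 2% hematocrit, 0.1% parasitemia final, 37 C/5% CO2; decreased signal taken as growth inhibition.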
The depositor's hits bear a star; i = inactive; ? = inconclusive; / = no result shown. Unless noted, calls follow the shape of the dose curve; as a rule, active = well fitted inhibition curve with a large enough effect; inconclusive = small, poorly fitted or top-dose-only effect, or another doubt; inactive = no such curve, though single readings can be large or run the other way.

SMILES	CHX counter	NS1 function inh	Shiga toxin inh	SARS PLpro yeast	Pf growth 96h	Pf growth 48h
Cc1ccccc1C(=O)N1CCC(C(=O)Nc2ccc(S(=O)(=O)N3CCCC3)cc2)CC1	-4.6	-9.9%	5.9	3.7%	/	?
COc1cc(/C=C/C(O)=C/C(=O)/C=C/c2ccc(O)cc2)ccc1O	/	/	/	1.2%	?	11.7µM*
Nc1c(C(=O)c2ccc(F)cc2)oc2ccccc12	37.7*	-12.4%	43.6*	-0.5%	101.6%	108.4%
COC(=O)c1c(-c2ccccc2OC)sc2ccccc12	/	/	/	3.7%	?	?
CCOC(=O)c1ccc(Nc2nc(-c3cccnc3)nc3ccccc23)cc1	8.3	-11.7%	-16.7	1.0%	79.0%	5.86µM*
C=CCN(C(=O)CC(NC(C)=O)c1ccccc1)c1nc(-c2ccc(S(C)(=O)=O)cc2)cs1 (centres undefined)	31.2*	-5.8%	78.8*	-3.3%	?	9.28µM*
CC(C)CN(C(=O)c1cccc(S(=O)(=O)N2CCN(Cc3ccccc3)CC2)c1)C1CCS(=O)(=O)C1 (centres undefined)	/	/	/	1.9%	?	-10.1%
COc1ccccc1C(=O)Nc1nc(-c2cccs2)c(NC(C)=O)s1	30.1*	3.1%	56.9*	11.1%	330.2%	90.6%
CNS(=O)(=O)c1cc(NC(=O)CCNC(=O)c2ccco2)ccc1C	-2.9	9.0%	13.4	5.5%	2.5%	1.2%
COc1cc(S(=O)(=O)NCCN2CCOCC2)ccc1-n1cnnn1	1.2	/	46.9	0.3%	53.0%	13.2%
CCOC(=O)N1CCN(Cc2nc3c(c(=O)n(C)c(=O)n3C)n2Cc2cccc3ccccc23)CC1	-2.3	-64.2%	27.6	0.3%	8.28µM*	11.7µM*
Cc1nn(C)c(C)c1NS(=O)(=O)c1cccc(Br)c1	/	/	/	1.0%	12.9%	-0.6%
CC1Oc2ccccc2C=C1/C=N/Nc1ccc(C(=O)O)cc1 (centres undefined)	33.2*	-75.0%	69.9*	-3.3%	14.5%	-37.1%
COc1ccc(NC(=O)c2ccc(NC(=O)c3nc4nccc(C)n4n3)cc2)cc1	/	/	/	-1.2%	/	/
CC(C)c1nc(N2CCN(C(=O)c3ccco3)CC2)c(C#N)c2c1COC(C)(C)C2	-2.1	-32.9%	5.9	-2.5%	?	?
Cc1nn(C)c(C)c1S(=O)(=O)N(CC(=O)NCc1cccs1)c1ccc(C(C)C)cc1	-1.6	-87.7%	-8.2	-10.4%	9.28µM*	0.9%
COc1ccccc1NS(=O)(=O)c1ccc(C(=O)N2CCCCCC2)cc1	/	/	/	-7.2%	/	/
COCCCn1c(=S)[nH]c2c(sc3ccccc32)c1=O	28.9*	/	16.3	1.5%	10.4µM*	18.5%
O=C(c1ccccc1)c1ccc2c(c1)OCCOCCOCCO2	14.0*	-2.9%	48.8*	-0.5%	42.8%	18.0%
O=C(NC1CCCCCCC1)c1ccco1	18.0*	-36.9%	43.0*	-12.4%	/	0.1%
COc1cccc(-n2nnnc2SCC(=O)NC2CCCCC2)c1	34.3*	-5.7%	36.2	8.4%	29.5%	14.1%
COc1ccc2c(Cl)c(C(=O)N/N=C3\CCCC(=O)C3)sc2c1	14.0	30.7%	47.5*	-2.4%	?	?
Cc1ccc(CNC(=O)Cn2nnc(C(=O)Nc3cccc(C)c3C)c2N)cc1	-1.4	-2.8%	-8.0	2.5%	?	8.8%
O=C(COC(=O)Cc1ccc(Cl)cc1)Nc1ccc(OC(F)F)cc1	1.2	-6.6%	-9.0	-2.2%	26.9%	-4.3%
Cc1c(NC(=O)/C=C/c2cn(-c3ccccc3)nc2-c2ccc(F)cc2)c(=O)n(-c2ccccc2)n1C	9.0	4.2%	-19.4	2.4%	9.28µM*	3.9%
O=C(/C(=C/c1ccccc1)c1ccccc1)N1CCCCC1	0.8	-27.9%	-1.1	-1.4%	23.3%	29.7%
CC1CC(C)(C)NC(=S)N1CC(=O)NCc1ccc2c(c1)OCO2 (centres undefined)	-0.8	-4.4%	-1.9	-1.4%	15.9%	-3.6%
CC1CCCC(NC(=O)CN2C(=O)NC(c3ccccc3)(c3ccccc3)C2=O)C1C (centres undefined)	/	/	/	5.5%	?	14.7µM*
N#Cc1ccc(C(=O)NC2=NCCS2)cc1	34.5*	0.1%	103.5*	-1.9%	143.6%	134.1%
